According to PubChem BioAssay (EPA / NIEHS):
Activity calls are given as the source filed them. How the source made its calls: active means hit-call score of the fitted dose curve at least 0.9, where 1 is the maximum; inactive means score below 0.9.

Assay: ATG_EGR_CIS: Attagene CIS-FACTORIAL HepG2 Assay for human Early Growth Response 1 (EGR1) (AID 2282938)
Conditions: HepG2 Attagene CIS-FACTORIAL EGR reporter mRNA; actives raise or lower the signal
In short: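 Transient transfection of human HepG2 with multiple cis-regulated reporter units, chemical exposure 24 h, total RNA isolated. Reverse transcription, PCR, fluorescent labelling and capillary electrophoresis quantify reporter transcripts; activity fitted bidirectionally against DMSO.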

Row | SMILES | outcome | AC50
1 | Oc1cc2ccccc2c2ccccc12 | inactive | 
2 | CC(C)(C)CC(C)(C)c1ccc(O)c(-n2nc3ccccc3n2)c1 | inactive | 
3 | Cc1ccc(S(=O)(=O)O)c(C)c1 | inactive | 
4 | CCCCCCCCC(=O)O | inactive | 
5 | CN1CCN(c2ccccc2/C=C2\SCCN(c3ccc(Cl)c(Cl)c3)C2=O)CC1 | inactive | 
6 | c1ccc2c(c1)Cc1ccccc1-2 | inactive | 
7 | FC(F)(I)C(F)(F)C(F)(F)C(F)(F)C(F)(F)C(F)(F)I |  | 16.4 µM (active)
8 | CC(C)(C)c1ccc(O)c(C(C)(C)C)c1 | inactive | 
9 | O=C(OCCOCCOC(=O)c1ccccc1)c1ccccc1 | inactive | 
10 | CCCCC(CC)COC(=O)CCCCC(=O)OCC(CC)CCCC (configuration not stated) | inactive | 
11 | CC(C)CCCCCCOC(=O)CCCCC(=O)OCCCCCCC(C)C | inactive | 
12 | C[C@@H]1C[C@H]2[C@@H]3CCC4=CC(=O)C=C[C@]4(C)[C@@]3(F)[C@@H](O)C[C@]2(C)[C@@]1(O)C(=O)COP(=O)(O)O | inactive | 
13 | CCCCC(CC)COC(=O)CCCCC(=O)OCc1ccccc1 (configuration not stated) | inactive | 
14 | COc1ccc([N+](=O)[O-])cc1N | inactive | 
15 | CC(C)(C)c1cc(C(C)(C)C)c(O)c(C(C)(C)C)c1 | inactive | 
16 | c1ccc2c(c1)ccc1ccccc12 | inactive | 
17 | CCCCCCCCOC(=O)CCCCCCCCC(=O)OCCCCCCCC | inactive | 
18 | CC(C)(C)c1cccc(C(C)(C)C)c1O | inactive | 

Row | SMILES | outcome | AC50
19 | CCC(C)(C)C1CCC(O)CC1 (configuration not stated) | inactive | 
20 | CCN(CC)CCNc1ccc(CNC=O)c2sc3ccc(OC)cc3c(=O)c12 | inactive | 
21 | CCCCC[C@H](O)CC(=O)CCc1ccc(O)c(OC)c1 | inactive | 
22 | CC(=O)NC1(c2cccc(F)c2)CCN(CC[C@@]2(c3ccc(Cl)c(Cl)c3)CN(c3ccccc3)C(=O)CO2)CC1 |  | 28.5 µM (active)
23 | Oc1cccc(O)c1 | inactive | 
24 | C#C[C@]1(O)CC[C@H]2[C@@H]3CCC4=CC(=O)CC[C@@H]4[C@H]3CC[C@@]21C | inactive | 
25 | CC(O)CO (configuration not stated) | inactive | 
26 | CCCCCCCCCCCCN1CCCC1=O | inactive | 
27 | O=C(/C=C/c1ccc(O)cc1)CC(=O)/C=C/c1ccc(O)cc1 |  | 11.5 µM (active)
28 | COc1cc(CCC(=O)CC(=O)CCc2ccc(O)c(OC)c2)ccc1O | inactive | 
29 | O=c1c(-c2ccc(O)cc2)coc2cc(O)ccc12 | inactive | 
30 | CCCCCCCCCCCCc1ccccc1S(=O)(=O)O | inactive | 
31 | CCc1nn(C2CCCCC2)c2cc(C3(C#N)CCC(C(=O)O)CC3)ccc12 (configuration not stated) | inactive | 
32 | C=C(C)C(=O)OCCC(F)(F)C(F)(F)C(F)(F)C(F)(F)C(F)(F)C(F)(F)F | inactive | 
33 | CCCCOCCO | inactive | 
34 | CCCOc1sc(C(=O)N2CCC(c3cc(CN)ccc3F)CC2)c(C)c1Br | inactive | 
35 | Cc1cc(CCN2CCN(c3nsc4ccccc34)CC2)cc2c1NC(=O)CC2(C)C |  | 4.06 µM (active)
36 | CCCCCCCCCCCCCCCS(=O)(=O)Oc1ccccc1 | inactive | 

Assay: ATG_M_19_CIS: Attagene CIS-FACTORIAL HepG2 Assay for M19 Transcription Factor (Internal Marker) (AID 2282939)
Conditions: HepG2 Attagene CIS-FACTORIAL M19 internal marker reporter; actives raise or lower the signal
In short: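 In this multiplexed cell assay, transiently transfected HepG2 reporter units report endogenous transcription-factor activity; after 24 hours of treatment, labelled reporter cDNA fragments are quantified by capillary electrophoresis and fitted bidirectionally against DMSO.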

Row | SMILES | outcome
37 | Oc1cc2ccccc2c2ccccc12 | inactive
38 | CC(C)(C)CC(C)(C)c1ccc(O)c(-n2nc3ccccc3n2)c1 | inactive
39 | Cc1ccc(S(=O)(=O)O)c(C)c1 | inactive
40 | CCCCCCCCC(=O)O | inactive
41 | CN1CCN(c2ccccc2/C=C2\SCCN(c3ccc(Cl)c(Cl)c3)C2=O)CC1 | inactive
42 | c1ccc2c(c1)Cc1ccccc1-2 | inactive
43 | FC(F)(I)C(F)(F)C(F)(F)C(F)(F)C(F)(F)C(F)(F)I | inactive
44 | CC(C)(C)c1ccc(O)c(C(C)(C)C)c1 | inactive
45 | O=C(OCCOCCOC(=O)c1ccccc1)c1ccccc1 | inactive
46 | CCCCC(CC)COC(=O)CCCCC(=O)OCC(CC)CCCC (configuration not stated) | inactive
47 | CC(C)CCCCCCOC(=O)CCCCC(=O)OCCCCCCC(C)C | inactive
48 | C[C@@H]1C[C@H]2[C@@H]3CCC4=CC(=O)C=C[C@]4(C)[C@@]3(F)[C@@H](O)C[C@]2(C)[C@@]1(O)C(=O)COP(=O)(O)O | inactive
49 | CCCCC(CC)COC(=O)CCCCC(=O)OCc1ccccc1 (configuration not stated) | inactive
50 | COc1ccc([N+](=O)[O-])cc1N | inactive
51 | CC(C)(C)c1cc(C(C)(C)C)c(O)c(C(C)(C)C)c1 | inactive
52 | c1ccc2c(c1)ccc1ccccc12 | inactive
53 | CCCCCCCCOC(=O)CCCCCCCCC(=O)OCCCCCCCC | inactive
54 | CC(C)(C)c1cccc(C(C)(C)C)c1O | inactive

Row | SMILES | outcome
55 | CCC(C)(C)C1CCC(O)CC1 (configuration not stated) | inactive
56 | CCN(CC)CCNc1ccc(CNC=O)c2sc3ccc(OC)cc3c(=O)c12 | inactive
57 | CCCCC[C@H](O)CC(=O)CCc1ccc(O)c(OC)c1 | inactive
58 | CC(=O)NC1(c2cccc(F)c2)CCN(CC[C@@]2(c3ccc(Cl)c(Cl)c3)CN(c3ccccc3)C(=O)CO2)CC1 | inactive
59 | Oc1cccc(O)c1 | inactive
60 | C#C[C@]1(O)CC[C@H]2[C@@H]3CCC4=CC(=O)CC[C@@H]4[C@H]3CC[C@@]21C | inactive
61 | CC(O)CO (configuration not stated) | inactive
62 | CCCCCCCCCCCCN1CCCC1=O | inactive
63 | O=C(/C=C/c1ccc(O)cc1)CC(=O)/C=C/c1ccc(O)cc1 | inactive
64 | COc1cc(CCC(=O)CC(=O)CCc2ccc(O)c(OC)c2)ccc1O | inactive
65 | O=c1c(-c2ccc(O)cc2)coc2cc(O)ccc12 | inactive
66 | CCCCCCCCCCCCc1ccccc1S(=O)(=O)O | inactive
67 | CCc1nn(C2CCCCC2)c2cc(C3(C#N)CCC(C(=O)O)CC3)ccc12 (configuration not stated) | inactive
68 | C=C(C)C(=O)OCCC(F)(F)C(F)(F)C(F)(F)C(F)(F)C(F)(F)C(F)(F)F | inactive
69 | CCCCOCCO | inactive
70 | CCCOc1sc(C(=O)N2CCC(c3cc(CN)ccc3F)CC2)c(C)c1Br | inactive
71 | Cc1cc(CCN2CCN(c3nsc4ccccc34)CC2)cc2c1NC(=O)CC2(C)C | inactive
72 | CCCCCCCCCCCCCCCS(=O)(=O)Oc1ccccc1 | inactive
